Results from PubChem BioAssay (NCI).
About 83,000 compounds went through this panel and 20% of them were active in at least one assay; those are over-represented in the sample as a whole.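 The endpoint reported here, percent growth, reads 100 for growth as untreated, 0 for no net growth and -100 for all cells dead.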 A number with no mark means an inactive call. Calls of active or inactive are those of the source. How the source made its calls: active means growth percent below 10; inactive means the rest.

Tested on: HL-60(TB) leukemia
Assay: NCI-60 one-dose screen, 48 h (100 = growth as untreated, 0 = no growth, -100 = all killed)
Details: 10 µM unless noted

SMILES | growth
COc1ccc(C(=O)/C=C/c2ccc(Cl)c(C(F)(F)F)c2)cc1S(N)(=O)=O | 6.1% (active)
COc1ccc(-c2cc(C(=O)NCc3ccccc3)nn2-c2ccc(S(C)(=O)=O)cc2)cc1OC | 97%
Cc1ccc(C(=O)CSc2nc3ccc(C)cc3c(=O)n2-c2ccc(F)cc2)cc1 | 123%
C#CCOc1ccc(/C=N/Nc2nc(-c3ccc(Cl)cc3)cs2)cc1OC | 20.1%
COc1ccc(N=Nc2c(N)nn3c(N)c(C#N)c(-c4ccc(F)cc4)nc23)cc1 | 74%
O=C1Nc2cc(-c3ccc(NS(=O)(=O)c4ccc(F)c(Cl)c4)cc3)ccc2/C1=C/c1ccc[nH]1 | 46.9%
N/C(=N\c1nc2ccccc2s1)NC(=O)Nc1c(Cl)cccc1Cl | 17.9%
CC(=O)Nc1ccc(-c2cn(-c3cccc(C(=O)Nc4cc(CN5CCOCC5)cc(C(F)(F)F)c4)c3)nn2)cn1 | -54.3% (active)
COc1ccc2[nH]c(=O)cc(-n3ncc(C(=O)/C=C/c4cc(OC)c(OC)c(OC)c4)c3C)c2c1 | -33.4% (active)
O=C1c2c(c3c4cc(F)ccc4oc3c3[nH]c4ccc(Br)cc4c23)C(=O)N1O | 16.9%
COc1ccc(C2OC[C@@]3(C)C4CC[C@]5(C)C(CC=C6C7CC(C)(C)CC[C@]7(C(=O)O)CC[C@]65C)[C@@]4(C)C[C@@H](O)[C@@H]3O2)cc1 (stereo partly drawn) | 46.9%
O=C(NNC(=S)NCCc1ccccc1)c1ccc(OCc2nc3ccc(Cl)cc3[nH]2)cc1 | 88.9%
C=C1CCC2C3(C)COC(c4ccccc4F)OC3CCC2(C)C1CC(O)C1=CCOC1=O (stereo not drawn) | 70.5%
O=C1NC(=S)/C(=C/c2cn(-c3ccccc3)nc2-c2ccccc2)S1 | 21%
Cc1ccc(/C(N)=N/c2sc(-c3ccccc3)nc2-c2ccccc2)cc1 | 87%
Cc1nn(-c2ccccc2)c2nc(C)n(CC(=O)N/N=C/c3cccc([N+](=O)[O-])c3)c(=O)c12 | 99%
CC1(C)CC[C@]2(C(=O)Nc3ccccc3)CC[C@]3(C)C(=CCC4[C@@]5(C)C[C@@H](O)[C@H](O)[C@@](C)(CO)C5CC[C@]43C)C2C1 (stereo partly drawn) | 13.1%
CNC(=O)c1cccc(NC(=O)c2ccc3c(c2)nnn3/C(C#N)=C/c2ccccn2)c1 | -14.7% (active)
Cc1ccc(C2CC(c3ccc(NC(=O)Nc4ccccc4)cc3)=NN2c2ccc(S(N)(=O)=O)cc2)cc1 (stereo not drawn) | -42.5% (active)
COC(OC)C1=C(C)OC(N)=C(C#N)C12C(=O)Nc1ccccc12 (stereo not drawn) | 67.6%
COc1ccc(-c2nc3ccccc3n2CC(=O)N=Nc2c(O)[nH]c3ccc(Br)cc23)cc1 | 45.2%
CCCCSc1nc(Nc2ccc(/C(C)=N/NC(N)=S)cc2)c(C#N)c(-c2ccccc2)n1 | 79.3%
COc1cc(/C=C/C(=O)c2cnn(-c3cc(=O)[nH]c4ccccc34)c2C)cc(OC)c1OC | 0.36% (active)
NS(=O)(=O)c1ccc(Nc2nc(SCC(=O)c3ccc(F)cc3)nc3ccccc23)cc1 | 63.7%
COc1ccc2oc(=O)c(C3(C)NC(=O)c4c(/C=C/C(=O)OC(C)(C)C)cccc4N3)cc2c1 (stereo not drawn) | -5.42% (active)
COc1ccc(C(=O)Nc2ccc(-c3ccc4c(c3)NC(=O)/C4=C\c3ccc[nH]3)cc2)cc1 | 89.6%
CCCn1c(O)c(N=Nc2nc(-c3cc4ccccc4oc3=O)cs2)c2cc(Br)ccc21 | 99.3%
Cc1ccc(C2CC(c3ccc(NC(=O)Nc4ccccc4)cc3)=NN2c2ccc(S(C)(=O)=O)cc2)cc1 (stereo not drawn) | 13.4%
